Measurements as given in PubChem BioAssay (NCATS).
Records with an inconclusive call do not appear. Active and inactive are the calls of the source. Calls follow the shape of the dose curve; as a rule, active = well fitted cell-killing curve with a large enough effect; inconclusive = small, poorly fitted or top-dose-only effect, or effect the other way; inactive = no such curve, though single readings can be large or run the other way.

Experiment: Quantitative High-Throughput drug screen in 47 multiple myeloma cell lines against the NCATS MIPE library collection: Delta47_JCRB cell viability assay (AID 1918925; also: nearly all actives have a fitted effect of over 45% in size;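 as to viability (% of DMSO): 0% = media-only wells and 100% = DMSO-only wells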)
Settings: Delta47 myeloma viability, CellTiter-Glo ATP, 48 h; series mostly up to 45.8 µM; viability (% of DMSO): at the top concentration
Outline: (§1)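 Steps: seed 500 cells per well; pin-transfer MIPE 4.0 library; incubate 48 h at 37C, 5% CO2, humidified; add CellTiter-Glo, 5 min room temperature; read luminescence.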
Potency is read from the fitted curve at half-maximal effect.

Q: With `CC[C@@H]1C=C(C)C[C@H](C)C[C@H](OC)[C@H]2O[C@@](O)(C(=O)C(=O)N3CCCC[C@@H]3C(=O)O[C@H](C(C)=C[C@@H]3CC[C@H](Cl)[C@H](OC)C3)[C@H](C)[C@@H](O)CC1=O)[C@H](C)C[C@H]2OC` as the compound, how does the Potency read?
A: The Potency was 16.6 µM (active).

Q: For `C=C1C(=O)OC2C=C(C)CCC=C(C)CCC12` (stereo not given), which Potency is on record?
A: The Potency was 18.7 µM (active).

Q: With `Cc1ccc([C@@H]2O[C@H](CO)[C@@H](O)[C@H](O)[C@@H]2O)cc1Cc1ccc(-c2ccc(F)cc2)s1` as the compound, how does the Potency read?
A: The Potency was 20.9 µM (active).

Q: For `O=C(O)c1ccc(-c2cc3cccnc3c(-c3ccc4nonc4c3)n2)cc1`, which Potency is on record?
A: Its Potency is 23.5 µM (active).

Q: With `C=CCc1ccc(O)c(-c2ccc(O)c(CC=C)c2)c1` as the compound, how does the Potency read?
A: The Potency was 18.7 µM (active).

Q: With `COc1ccc(-c2oc3c(CC=C(C)C)c(OC4O[C@H](CO)[C@@H](O)[C@H](O)[C@@H]4O)cc(O)c3c(=O)c2OC2O[C@@H](C)[C@H](O)[C@@H](O)[C@@H]2O)cc1` (stereo not given in full) as the compound, how does the Potency read?
A: The Potency was 18.7 µM (active).

Q: For `Nc1ncnc2c1ncn2[C@@H]1O[C@H](CO)C[C@@H]1O`, which “viability (% of DMSO)” value is on record?
A: The value was 79.5% (inactive).

Q: With `CC=C(C)C(=O)O[C@H]1C(C)=C[C@]23C(=O)[C@@H](C=C(CO)[C@@H](O)[C@]12O)[C@H]1[C@@H](C[C@H]3C)C1(C)C` as the compound, how does the Potency read?
A: The Potency was 5.26 µM (active).

Q: For `Nc1ncnc2c1ncn2[C@@H]1O[C@@H](CO)[C@H](O)[C@H]1O`, which “viability (% of DMSO)” value is on record?
A: The value was 111% (inactive).

Q: With `CCC(=O)NC[C@H](Cc1ccc(OCCc2nc(-c3ccccc3)oc2C)cc1)NC(C)=CC(=O)c1ccc(C(F)(F)F)cc1` as the compound, how does the “viability (% of DMSO)” value read?
A: Its value is 93.8% (inactive).

Q: Which Potency does the source give for `O=c1c(-c2ccc(O)cc2)coc2cc(OC3O[C@H](CO)[C@H](O)[C@H](O)[C@H]3O)cc(O)c12` (stereo not given in full) here?
A: The Potency was 3.72 µM (active).

Q: For `CC(=O)O[C@]1(C(C)=O)CC[C@@H]2[C@@H]3C[C@H](C)C4=CC(=O)CC[C@]4(C)[C@H]3CC[C@@]21C`, which Potency is on record?
A: The Potency was 18.7 µM (active).

Q: For `O=C1NC(=O)C(=Cc2ccc3nccnc3c2)S1`, which Potency is on record?
A: The Potency was 6.45 µM (active).

Q: For `CNC(=O)c1ccccc1Sc1ccc2c(C=Cc3ccccn3)n[nH]c2c1`, which Potency is on record?
A: The Potency was 3.72 µM (active).

Q: Which Potency does the source give for `Clc1ccc(CCC(Cn2ccnc2)Sc2c(Cl)cccc2Cl)cc1` (stereo not given) here?
A: The Potency was 23.5 µM (active).

Q: Which “viability (% of DMSO)” value does the source give for `Cc1c[nH]c(C=C2C(=O)Nc3ccccc32)c1CCC(=O)O` here?
A: The value was 97.1% (inactive).

Q: For `Cc1cc(OCCCc2c(C(=O)O)n(Cc3cccnc3)c3c(-c4c(COc5ccc(N6CCN([S+](C)(=O)[O-])CC6)cc5)nn(C)c4C)cccc23)cc(C)c1Cl`, which Potency is on record?
A: The Potency was 18.7 µM (active).

Q: Which “viability (% of DMSO)” value does the source give for `CCC(CC)[C@H](NC(C)=O)[C@@H]1[C@H](O)[C@@H](C(=O)O)C[C@@H]1N=C(N)N` here?
A: Its value is 81.6% (inactive).

Experiment: Quantitative High-Throughput drug screen in 47 multiple myeloma cell lines against the NCATS MIPE library collection: EJM_DSMZ cell viability assay (AID 1918926; also: nearly all actives have a fitted effect of over 30% in size;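 as to viability, % of control: 100% = DMSO-only wells and 0% = media-only wells without cells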)
Settings: EJM myeloma cell viability, CellTiter-Glo ATP, 48 h; series mostly up to 45.8 µM; viability, % of control: at the top concentration
Outline: as §1

Q: Which Potency does the source give for `O=C(O)c1ccc(-c2cc3cccnc3c(-c3ccc4nonc4c3)n2)cc1` here?
A: The Potency was 18.7 µM (active).

Q: For `C=CCc1ccc(O)c(-c2ccc(O)c(CC=C)c2)c1`, which Potency is on record?
A: The Potency was 23.5 µM (active).

Q: Which “viability, % of control” value does the source give for `Nc1ncnc2c1ncn2[C@@H]1O[C@H](CO)C[C@@H]1O` here?
A: Its value is 88.7% (inactive).

Q: For `Nc1ncnc2c1ncn2[C@@H]1O[C@@H](CO)[C@H](O)[C@H]1O`, which “viability, % of control” value is on record?
A: The value was 103% (inactive).

Q: Which Potency does the source give for `CCC(=O)NC[C@H](Cc1ccc(OCCc2nc(-c3ccccc3)oc2C)cc1)NC(C)=CC(=O)c1ccc(C(F)(F)F)cc1` here?
A: Its Potency is 26.4 µM (active).

Q: For `CC(=O)O[C@]1(C(C)=O)CC[C@@H]2[C@@H]3C[C@H](C)C4=CC(=O)CC[C@]4(C)[C@H]3CC[C@@]21C`, which Potency is on record?
A: The Potency was 20.9 µM (active).

Q: For `CC(=NNC(=S)N1CCC1)c1ccccn1`, which “viability, % of control” value is on record?
A: The value was 30% (inactive).

Q: With `Cn1cc(C=C2C(=O)Nc3cccnc32)c2ccccc21` as the compound, how does the “viability, % of control” value read?
A: Its value is 94.7% (inactive).

Q: For `CNC(=O)c1ccccc1Sc1ccc2c(C=Cc3ccccn3)n[nH]c2c1`, which Potency is on record?
A: Its Potency is 23.5 µM (active).

Q: Which “viability, % of control” value does the source give for `CCCCCN(C)CCC(O)(P(=O)(O)O)P(=O)(O)O` here?
A: The value was 103% (inactive).

Q: For `O=c1ccn([C@@H]2O[C@H](CO)[C@H](O)[C@H]2O)c(=O)[nH]1`, which “viability, % of control” value is on record?
A: Its value is 104% (inactive).

Q: Which Potency does the source give for `O=C(O)C=Cc1ccc(O)c(O)c1` here?
A: The Potency was 13.2 µM (active).

Q: Which “viability, % of control” value does the source give for `CCC(CC)[C@H](NC(C)=O)[C@@H]1[C@H](O)[C@@H](C(=O)O)C[C@@H]1N=C(N)N` here?
A: Its value is 105% (inactive).

Experiment: Quantitative High-Throughput drug screen in 47 multiple myeloma cell lines against the NCATS MIPE library collection: AMO1_DSMZ cell viability assay (AID 1918927; also: nearly all actives have a fitted effect of over 30% in size;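 as to viability, % of DMSO: 100% = DMSO only wells and 0% = cell-free media only wells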)
Settings: AMO1 myeloma cells viability, CellTiter-Glo ATP luminescence, 48 h; series mostly up to 45.8 µM; viability, % of DMSO: at the top concentration
Outline: as §1

Q: For `CC[C@@H]1C=C(C)C[C@H](C)C[C@H](OC)[C@H]2O[C@@](O)(C(=O)C(=O)N3CCCC[C@@H]3C(=O)O[C@H](C(C)=C[C@@H]3CC[C@H](Cl)[C@H](OC)C3)[C@H](C)[C@@H](O)CC1=O)[C@H](C)C[C@H]2OC`, which Potency is on record?
A: Its Potency is 9.35 µM (active).

Q: For `CC=CCC=CCCC(=O)[C@H]1O[C@@H]1C(N)=O`, which Potency is on record?
A: The Potency was 20.9 µM (active).

Q: For `Clc1ccc(-c2nc3sccn3c2C=NOCc2ccc(Cl)c(Cl)c2)cc1`, which “viability, % of DMSO” value is on record?
A: Its value is 120% (inactive).

Q: Which Potency does the source give for `C=C1C(=O)OC2C=C(C)CCC=C(C)CCC12` (stereo not given) here?
A: The Potency was 18.7 µM (active).

Q: For `Cc1ccc([C@@H]2O[C@H](CO)[C@@H](O)[C@H](O)[C@@H]2O)cc1Cc1ccc(-c2ccc(F)cc2)s1`, which Potency is on record?
A: Its Potency is 18.7 µM (active).

Q: With `C=CCc1ccc(O)c(-c2ccc(O)c(CC=C)c2)c1` as the compound, how does the Potency read?
A: The Potency was 23.5 µM (active).

Q: For `COc1ccc(-c2oc3c(CC=C(C)C)c(OC4O[C@H](CO)[C@@H](O)[C@H](O)[C@@H]4O)cc(O)c3c(=O)c2OC2O[C@@H](C)[C@H](O)[C@@H](O)[C@@H]2O)cc1` (stereo not given in full), which Potency is on record?
A: The Potency was 8.33 µM (active).

Q: For `Nc1ncnc2c1ncn2[C@@H]1O[C@H](CO)C[C@@H]1O`, which “viability, % of DMSO” value is on record?
A: The value was 99.6% (inactive).

Q: With `CC[C@H]1OC(=O)[C@H](C)C(=O)[C@H](C)[C@@H](O[C@H]2O[C@H](C)C[C@H](N(C)C)[C@@H]2O)[C@](C)(OC)C[C@@H](C)C(=O)[C@H](C)[C@H]2N(CCCCn3cnc(-c4cccnc4)c3)C(=O)O[C@]12C` as the compound, how does the “viability, % of DMSO” value read?
A: Its value is 108% (inactive).

Q: For `CC=C(C)C(=O)O[C@H]1C(C)=C[C@]23C(=O)[C@@H](C=C(CO)[C@@H](O)[C@]12O)[C@H]1[C@@H](C[C@H]3C)C1(C)C`, which Potency is on record?
A: The Potency was 18.7 µM (active).

Q: With `Nc1ncnc2c1ncn2[C@@H]1O[C@@H](CO)[C@H](O)[C@H]1O` as the compound, how does the “viability, % of DMSO” value read?
A: Its value is 92.3% (inactive).

Q: Which “viability, % of DMSO” value does the source give for `O=c1c(-c2ccc(O)cc2)coc2cc(OC3O[C@H](CO)[C@H](O)[C@H](O)[C@H]3O)cc(O)c12` (stereo not given in full) here?
A: Its value is 102% (inactive).

Q: Which “viability, % of DMSO” value does the source give for `COc1ccc2c3c1OC1C[C@@H](O)C=C[C@@]31CCN(C)C2` (stereo not given in full) here?
A: Its value is 105% (inactive).

Q: For `CC(=NNC(=S)N1CCC1)c1ccccn1`, which Potency is on record?
A: Its Potency is 0.001 µM (active).

Q: For `O=C1NC(=O)C(=Cc2ccc3nccnc3c2)S1`, which “viability, % of DMSO” value is on record?
A: The value was 134% [at 23.2 µM] (inactive).

Q: With `CNC(=O)c1ccccc1Sc1ccc2c(C=Cc3ccccn3)n[nH]c2c1` as the compound, how does the Potency read?
A: The Potency was 2.64 µM (active).

Q: Which Potency does the source give for `NC(=O)NN=Cc1ccc([N+](=O)[O-])o1` here?
A: Its Potency is 10.5 µM (active).

Q: Which Potency does the source give for `NC1=N[C@@]2(c3cc(NC(=O)c4ccc(F)cn4)ccc3F)COC[C@@H]2CS1` here?
A: Its Potency is 2.64 µM (active).

Q: With `Clc1ccc(CCC(Cn2ccnc2)Sc2c(Cl)cccc2Cl)cc1` (stereo not given) as the compound, how does the Potency read?
A: The Potency was 14.8 µM (active).

Q: With `COCCCCC(=NOCCN)c1ccc(C(F)(F)F)cc1` as the compound, how does the “viability, % of DMSO” value read?
A: Its value is 101% (inactive).

Q: With `CC1(C)Cc2c(sc(NC(=S)NC(=O)c3ccccc3)c2C(=O)O)CO1` as the compound, how does the “viability, % of DMSO” value read?
A: Its value is 96.9% (inactive).

Q: For `Clc1ccc(COC(Cn2ccnc2)c2ccc(Cl)cc2Cl)cc1` (stereo not given), which Potency is on record?
A: The Potency was 23.5 µM (active).

Q: Which “viability, % of DMSO” value does the source give for `Cc1cc(OCCCc2c(C(=O)O)n(Cc3cccnc3)c3c(-c4c(COc5ccc(N6CCN([S+](C)(=O)[O-])CC6)cc5)nn(C)c4C)cccc23)cc(C)c1Cl` here?
A: Its value is 95.1% (inactive).

Q: With `COC(=O)C1=CO[C@@H](O)[C@@H]2C(CO)=CC[C@@H]12` as the compound, how does the Potency read?
A: Its Potency is 18.7 µM (active).
